High-throughput results as filed in PubChem BioAssay.
Hits are enriched below; roughly 1.6% of the tested compounds scored in any of these assays.
eIF4H inh = inhibitors of RNA binding by human eIF4H. eIF4H fluorescence polarization binding assay. AID 2012. inhibition, % at 35 µM. Q15056. actives 0.94% (n = 290,000);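 note: calls also rest on retests at 20 µM and on dose response follow-up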
eIF4E 4G PPI = inhibitors of eIF4E and eIF4G interaction in translation initiation. inhibition, % at 21.7 µM. actives 0.37% (n = 220,000). TR-FRET eIF4E-eIF4GI(517-606) binding, 2 h. P63073+Q04637;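 active = inhibition above about 30%, limit read from the data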;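 note: 0% = full FRET control wells and 100% = background wells lacking eIF4GI fragment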
PABP FP inh = PABP-poly(A) binding inhibition | P11940 | PABP-poly(A) RNA binding, fluorescence polarization | inhibition, % at 35 µM | actives 1% (n = 290,000) | AID 2014;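 note: calls also rest on retests at 20 µM and on dose response follow-up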
PERK inhibitor = inhibitors of human PERK kinase; Q9NZJ5; actives 0.17% (n = 220,000); AID 1416; CHO PERK-DD fusion, SEAP luminescence translation reporter; inhibition, % at 5.6 µM;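 active = inhibition above the mean inhibition of all tested compounds plus 3 SD, set separately per screening campaign, cut at about 2.9% in these data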;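 note: PERK kinase domain activated by AP20187 dimerizer at 100 nM; 0% = DMSO with dimerizer and 100% = rapamycin at 8.4 µM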
PABP1 MLLE inh = blocks PAM2 peptide binding to the PABP1 MLLE domain | AID 588489 | actives 0.36% (n = 360,000) | GST-MLLE / FITC-PAM2 fluorescence polarization | inhibition, % at 20 µM; in the data active = inhibition above about 35%, passing the limit was not always enough;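 note: plate controls were DMSO wells with GST-MLLE for no effect and wells lacking GST-MLLE protein for full effect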
* hit, by the source's call; [ ] = remark or other dose. Unless noted, the rule behind the calls is not given here.

Cn1c(O)c(C=Nc2ccc(N3CCOCC3)cc2)c(=O)n(C)c1=S was read as eIF4H inh inconclusive, eIF4E 4G PPI 2.0, PABP FP inh 2.6, PERK inhibitor 0.6 and PABP1 MLLE inh -63.5.
For O=C(/C=C/c1cccc2ccccc12)c1ccncc1 the results were eIF4H inh -5.2, eIF4E 4G PPI 0.5, PABP FP inh 1.1, PERK inhibitor -0.8 and PABP1 MLLE inh 24.9.
For CC1CCc2c(sc3ncnc(NCCN4CCOCC4)c23)C1 (stereo not drawn) the results were eIF4H inh -13.6, eIF4E 4G PPI 50.5*, PABP FP inh -4.4 and PABP1 MLLE inh 9.5.
`CCN(CC(=O)Nc1ccc(NC(C)=O)cc1)C(=O)c1cn(-c2ccccc2)nc1-c1cccs1` gave PABP1 MLLE inh 9.1.
COC(=O)Cn1ncn2cccc2c1=O was read as eIF4H inh -9.0, eIF4E 4G PPI 1.2, PABP FP inh -4.3, PERK inhibitor 1.0 and PABP1 MLLE inh -2.8.
CCC(C(=O)NC(C)CCc1ccccc1)n1nc(C)n2c(cc3occc32)c1=O (stereo not drawn) was read as eIF4H inh 11.7, eIF4E 4G PPI 2.3, PABP FP inh 12.2, PERK inhibitor 0.1 and PABP1 MLLE inh 3.5.
`CCCCN(C(=O)c1nn(C)c(=O)c2ccccc12)c1c(N)n(CC(C)C)c(=O)[nH]c1=O` gave PABP1 MLLE inh -16.0.
Screening CC(=O)c1nnn(-c2ccc([N+](=O)[O-])cc2)c1C returned eIF4H inh active, eIF4E 4G PPI 4.7, PABP FP inh 54.8, PERK inhibitor 0.9 and PABP1 MLLE inh 8.3.
CC(C)C(=O)N(c1ccc2oc(=O)sc2c1)S(=O)(=O)c1cccs1 was read as eIF4H inh -1.1, eIF4E 4G PPI -1.4, PABP FP inh 6.1, PERK inhibitor 0.6 and PABP1 MLLE inh 44.5*.
For C=CCN(c1ccccc1OC)S(=O)(=O)c1cccc(C(=O)OCC(=O)c2c(N)n(C)c(=O)n(C)c2=O)c1 the results were PABP1 MLLE inh 0.0.
`COc1ccc(NS(=O)(=O)c2ccc(Cl)s2)cn1` gave eIF4H inh inconclusive, eIF4E 4G PPI -6.0, PABP FP inh inconclusive, PERK inhibitor 1.2 and PABP1 MLLE inh 58.3*.
`COCCn1cnnc1SCC(=O)Nc1ccccc1C(=O)Nc1ccc2c(c1)OCO2` gave eIF4H inh 5.6*, eIF4E 4G PPI 0.5, PABP FP inh 52.5, PERK inhibitor 0.0 and PABP1 MLLE inh -5.0.
Screening CCOc1ccc2nc(SCC(=O)c3cccs3)sc2c1 returned eIF4H inh -6.7, eIF4E 4G PPI -1.0, PABP FP inh -1.6, PERK inhibitor 1.7 and PABP1 MLLE inh -34.2.
Screening CC(C)N(C(=O)[C@H]1C[C@H](CC(=O)NCCCn2ccnc2)C(=O)N2CCc3c([nH]c4ccc(Cl)cc34)[C@]12C)C(C)C returned PABP1 MLLE inh -1.5.
`Cc1ccc(C)n1-c1ccc(C(=O)O)cc1` gave eIF4H inh 91.3*, eIF4E 4G PPI 12.5, PABP FP inh 50.9* and PERK inhibitor 1.5.
Screening Cc1ccsc1C(=O)NCCc1nnc2ccccn12 returned eIF4H inh -3.5, PABP FP inh 2.0 and PABP1 MLLE inh 10.3.
`NC(=S)N=Nc1c(O)[nH]c2cc(F)c(F)cc12` gave eIF4H inh -7.7, eIF4E 4G PPI -3.4, PABP FP inh 2.0, PERK inhibitor 0.8 and PABP1 MLLE inh 40.1*.
O=C(CSc1nccc(=O)[nH]1)N1CCCc2ccccc21 was read as eIF4H inh -6.3, eIF4E 4G PPI -0.9, PABP FP inh -1.9, PERK inhibitor -0.7 and PABP1 MLLE inh 38.1*.
Screening CCCC(=O)NC1=C(Cl)C(=O)c2ccccc2C1=O returned PABP1 MLLE inh 41.5*.
`Cc1ccc(/C=c2/sc3n(c2=O)CCCN=3)o1` gave eIF4H inh 78.9, eIF4E 4G PPI -0.5, PABP FP inh -7.8, PERK inhibitor 0.9 and PABP1 MLLE inh 3.5.
`CC(Cc1cccs1)NC(=S)Nc1ccc(F)cc1` (stereo not drawn) gave eIF4H inh 7.0, eIF4E 4G PPI -1.5, PABP FP inh 26.8, PERK inhibitor 0.5 and PABP1 MLLE inh 4.2.
`Cc1n[nH]c(=O)nc1NCc1ccc(Cl)cc1` gave eIF4H inh -1.8, eIF4E 4G PPI -2.3, PABP FP inh 4.7, PERK inhibitor 0.1 and PABP1 MLLE inh -0.6.
For COc1ccc(OC(F)(F)F)cc1CC1(C)C(=O)Nc2ccc(-c3ccsc3)cc21 (stereo not drawn) the results were PABP1 MLLE inh -21.6.
For Cn1cccc1/C=C1\CC(C(C)(C)C)C/C(=C\c2cccn2C)C1=O (stereo not drawn) the results were eIF4H inh 51.2*, eIF4E 4G PPI -4.5, PABP FP inh 60.2*, PERK inhibitor 0.2 and PABP1 MLLE inh -124.2.
Screening O=C1c2ccccc2-c2onc3c(Oc4ccccc4)cc(O)c1c23 returned eIF4H inh 85.3*, eIF4E 4G PPI 7.1, PABP FP inh 83.2* and PERK inhibitor -0.7.
CC1CCC(C(C)C)C(OCC(O)CN2CCCC(C)C2)C1 (stereo not drawn) was read as eIF4H inh -2.0, eIF4E 4G PPI -2.2, PABP FP inh 9.5, PERK inhibitor -0.4 and PABP1 MLLE inh 4.4.
O=C(N/N=C/c1ccc(-c2ccccc2[N+](=O)[O-])o1)c1cncc(Br)c1 was read as eIF4H inh 10.2, eIF4E 4G PPI -1.8, PABP FP inh 11.2, PERK inhibitor 1.0 and PABP1 MLLE inh 18.8.
CCN(CC)c1ccc(N2C(=O)CSC2=S)cc1 was read as eIF4H inh 61.5*, eIF4E 4G PPI 0.0, PABP FP inh 14.7, PERK inhibitor 0.7 and PABP1 MLLE inh -5.3.
Screening COC(=O)c1c(NC(=S)Nc2cc(OC)c(Cl)cc2OC)sc2c1CCCCC2 returned eIF4H inh 8.5, eIF4E 4G PPI 19.2, PABP FP inh 3.2, PERK inhibitor 0.5 and PABP1 MLLE inh 47.2*.
Screening CCN1CCN(C(c2ccc(C(F)(F)F)cc2)c2ccc3cccnc3c2O)CC1 (stereo not drawn) returned eIF4H inh 4.2, PABP FP inh -15.1 and PABP1 MLLE inh 40.6*.
Cc1c(Cl)cccc1NC(=S)NNS(=O)(=O)c1ccc([N+](=O)[O-])cc1 was read as eIF4H inh -5.4, PABP FP inh 2.8 and PABP1 MLLE inh 26.1.
OCC[C@@H]1C[C@H](O)[C@@H](O)[C@]2(OCCc3cc(Cl)ccc32)O1 was read as PABP1 MLLE inh -1.8.
For CCOc1ccccc1NC(=O)C1CCN(S(=O)(=O)c2cccc3cccnc23)CC1 the results were eIF4H inh -2.6, eIF4E 4G PPI 57.4*[fluorescence artefact?], PABP FP inh -1.2 and PABP1 MLLE inh 10.3.
`CCC(CC)C(=O)NCc1ccc2c(c1)cc(C)n2C` gave eIF4H inh 1.9, eIF4E 4G PPI 3.0, PABP FP inh 7.5, PERK inhibitor -0.3 and PABP1 MLLE inh 21.5.
O=C(O)c1ccccc1C(=O)Nc1nccs1 was read as eIF4H inh 4.4, eIF4E 4G PPI 71.8*, PABP FP inh -6.1, PERK inhibitor 1.7 and PABP1 MLLE inh -4.2.
